Data on 14 compounds can be found in PubChem BioAssay.

Experiment [1] in a line: inhibitors of TNFa-induced NFkB p65 translocation, primary screen, imaging, HUVEC, MLSMR starter and 10KST1 sets (AID 438;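 active = inhibition above 20% together with a positive visual image hit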;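 note: compound added about 3h40 before a 20 min TNFalpha stimulation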;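 for inhibition: signal is the nuclear over cytoplasmic p65 intensity ratio per well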). The note with it: HUVEC TNFa-induced p65 nuclear translocation; cell count: measured here: nuclei count (cytotoxicity indicator), at 2.08 µM; inhibition: at 2 µM, stronger effect = higher value, 0% TNFa-plus-vehicle, 100% no-TNFa wells.
Experiment [2] can be described thus: inhibitors of mutant huntingtin aggregation, primary screen, imaging, exon1htt(103Q)mCFP cells, high-content imaging (AID 483;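 active = visual image review flags a hit and inhibition of aggregation exceeds 20%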;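 note: compound exposure lasted 3 days before fixation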;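 for nuclei count: percent of the per-plate median nuclei count of sample wells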). The note with it: exon1htt(103Q)mCFP cell line, aggregate imaging, at 2 µM; inhibition of aggregation: stronger effect = higher value; nuclei count: measured here: cell count, toxicity.
The nature of experiment [3]: inhibitors of E-selectin induction by TNFa, primary screen, imaging, HUVEC, immunofluorescence, MLSMR starter and 10KST1 sets (AID 487;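 active = visually confirmed hit in the image check and inhibition above 20%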;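 for inhibition: signal is fraction of cell area covered by stained E-selectin grains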;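 for nuclei count: 100% = median nuclei count of all wells on the same plate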). The note with it: HUVEC TNFalpha-induced E-selectin immunofluorescence imaging, at 2 µM; inhibition: stronger effect = higher value; nuclei count: measured here: cell number, toxicity.
Experiment [4] has as its target Voltage-gated potassium channel subunit beta-2 (Rattus norvegicus) (UniProt P62483). The experiment is described as follows: KvBeta enzyme negative modulators, primary screen, biochemical, NADPH fluorescence (AID 622;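 active = fluorescence slope higher than the sample average by over 3 SD, cut at about -0.22 in these data, passing the limit was not always enough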;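 note: slope of raw intensity against log time taken from 70 to 1610 s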). Conditions: recombinant KvBeta, 4-cyanobenzaldehyde reduction, at 10 µM, stronger effect = higher value.
For experiment [5] the target is unchanged. Kind of experiment: KvBeta positive modulators, primary screen, biochemical, NADPH fluorescence (AID 623).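 Note: fluorescence intensity change per second fitted from 20 to 320 s.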 The note with it: Recombinant KvBeta, NADPH fluorescence decrease slope, 10 min; at 10 µM; stronger effect = lower value.
Experiment [6] deals with Alpha-2C adrenergic receptor (Homo sapiens) (UniProt P18825). The experiment is described as follows: modulators of alpha2C/GIRK thallium flux, primary screen, cell-based, HEK293 alpha2C/GIRK1/2 (AID 624;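 active = fluorescence slope after compound addition differing from the mean of all screened samples at 99.7% confidence, in either direction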;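 note: slope of fluorescence ratio to pre-addition baseline per second over 15 to 24 s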). Conditions: thallium flux BTC fluorescence, at 10 µM, actives lie on both sides.
Sequence of Alpha-2C adrenergic receptor (Homo sapiens) (P18825 whole entry, looked up): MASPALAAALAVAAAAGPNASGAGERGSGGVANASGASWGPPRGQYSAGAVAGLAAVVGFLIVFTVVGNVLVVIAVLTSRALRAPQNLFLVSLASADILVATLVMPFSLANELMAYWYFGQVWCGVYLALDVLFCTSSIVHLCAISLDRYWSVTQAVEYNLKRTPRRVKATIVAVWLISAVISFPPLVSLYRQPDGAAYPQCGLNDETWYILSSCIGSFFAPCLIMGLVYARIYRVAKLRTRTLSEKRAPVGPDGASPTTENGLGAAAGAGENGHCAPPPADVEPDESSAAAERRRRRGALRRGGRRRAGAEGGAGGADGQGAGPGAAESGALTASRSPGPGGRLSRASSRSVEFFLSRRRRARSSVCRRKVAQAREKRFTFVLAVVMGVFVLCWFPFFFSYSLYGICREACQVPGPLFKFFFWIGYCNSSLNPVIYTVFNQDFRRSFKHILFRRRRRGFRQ
A short description of experiment [7]: inhibitors of Sendai virus-induced IRF3 signaling, primary screen, TLR/RLR signaling modifier project, cell-based, Sendai virus stimulus, luciferase, 10K MLSCN set (AID 602276;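 active = inhibition at or above 50% at 10 µM; inactive = inhibition below 50%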;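 note: firefly luciferase from ISG56 promoter only with Renilla not read in this screen; 0% = Sendai virus plus DMSO and 100% = medium plus DMSO without virus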). The note with it: HEK293 RL24 IRF3 luciferase reporter, at 10 µM, stronger effect = higher value. (In a reporter assay the amount or activity of a reporter protein is the signal.)
A short description of experiment [8]: inhibitors of poly I:C-induced TLR3 signaling, primary screen, cell-based, poly I:C stimulus, luciferase, 10K MLSCN set (AID 602277;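 active = inhibition of the reporter signal at or above 50%; inactive = inhibition below 50%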). The note with it: HEK293-TLR3 RL24 IRF3 luciferase reporter, at 10 µM, stronger effect = higher value.

The source made the active and inactive calls.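 Rule for the calls, unless noted: active = NADPH fluorescence slope more negative than the mean of all samples by about 3 SD, 99.7% confidence; inactive = the rest.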

Sequence of Voltage-gated potassium channel subunit beta-2 (Rattus norvegicus) (P62483 whole entry, looked up): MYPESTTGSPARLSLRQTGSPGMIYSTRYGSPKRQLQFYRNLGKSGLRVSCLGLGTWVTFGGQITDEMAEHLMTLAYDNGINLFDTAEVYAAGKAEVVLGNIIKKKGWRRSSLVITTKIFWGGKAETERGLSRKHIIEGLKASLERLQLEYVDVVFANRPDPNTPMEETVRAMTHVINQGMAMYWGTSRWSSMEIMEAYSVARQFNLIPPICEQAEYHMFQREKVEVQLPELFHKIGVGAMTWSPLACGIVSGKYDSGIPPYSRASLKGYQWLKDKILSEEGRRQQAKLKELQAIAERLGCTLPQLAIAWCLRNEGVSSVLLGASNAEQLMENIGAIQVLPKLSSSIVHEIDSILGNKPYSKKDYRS

As for `Cc1cc(=O)n2nc(-c3ccccc3)sc2n1`, the cell count in experiment [1] is 563. For the same compound, the inhibition in experiment [1] is -1.1% (inactive); in experiment [3], -70.5% (inactive); in experiment [7], -17.6% (inactive); in experiment [8], -64.6% (inactive). In experiment [2], the inhibition of aggregation was -4.1% (inactive). The nuclei count in experiment [2] came out at 106%; in experiment [3] it was 108%. The fluorescence slope in experiment [4] is -0.421 (inactive). The NADPH fluorescence slope in experiment [5] was -9.5e-06 (inactive). Besides, in experiment [6], the slope was 0.00585 (inactive).

In the case of `CCOC(=O)/N=C(/NC(=O)Nc1ccc(C(=O)OCC)cc1)OC`, the cell count in experiment [1] turned out to be 266. In addition, the inhibition in experiment [1] was -3.6% (inactive); in experiment [3] it was 7.6% (inactive); in experiment [7], 13.9% (inactive); in experiment [8], 23.9% (inactive). Moreover, the inhibition of aggregation in experiment [2] was 17% (inactive). The nuclei count in experiment [2] was found to be 92.2%; in experiment [3], 108%. Also, the fluorescence slope in experiment [4] was -0.583 (inactive). Further, the NADPH fluorescence slope in experiment [5] is -6e-05 (inactive). For the same compound, the slope in experiment [6] is 0.00625 (inactive).

`COC(=O)n1c(=S)oc2cc(Cl)ccc21`: the cell count in experiment [1] is 673. Besides, the inhibition in experiment [1] is 8.2% (inactive); in experiment [3], 16.4% (inactive); in experiment [7], 16.6% (inactive); in experiment [8], 31.1% (inactive). The inhibition of aggregation in experiment [2] was -25.1% (inactive). In addition, the nuclei count is 106% in experiment [2] and 93% in experiment [3]. In experiment [4], the fluorescence slope was -0.638 (inactive). The NADPH fluorescence slope in experiment [5] was 1.8e-05 (inactive). Moreover, the slope in experiment [6] is 0.0107 (inactive).

As to `CCSc1nnc2c(n1)OC=Nc1ccc(Br)cc1-2`, the cell count in experiment [1] worked out at 262. Moreover, the inhibition in experiment [1] is -12.8% (inactive); in experiment [3], -24.2% (inactive); in experiment [7], 15.5% (inactive); in experiment [8], 20.5% (inactive). Also, the inhibition of aggregation in experiment [2] is 20.4% (inactive). For the same compound, the nuclei count in experiment [2] came to 62.3%; in experiment [3] it was 84.5%. The fluorescence slope in experiment [4] is -0.38 (inactive). For the same compound, the NADPH fluorescence slope in experiment [5] is -3.3e-05 (inactive). The slope in experiment [6] was 0.00298 (inactive).

In the case of `Cc1ccccc1-n1c(=O)cc(NCc2ccc3c(c2)OCO3)[nH]c1=O`, in experiment [1], the cell count worked out at 447. Also, the inhibition in experiment [1] is 1.6% (inactive); in experiment [3] it was -155% (inactive); in experiment [7], 16.5% (inactive); in experiment [8], 19.7% (inactive). The inhibition of aggregation in experiment [2] was 40.2% (active). Moreover, the nuclei count in experiment [2] is 74.9%; in experiment [3], 95.2%. The fluorescence slope in experiment [4] was -0.614 (inactive). Further, the NADPH fluorescence slope in experiment [5] is 1.9e-05 (inactive). The slope in experiment [6] is 0.00889 (inactive).

Consider `CCCOc1ccc(N2CC(C(=O)Nc3ccc4c(c3)OCO4)CC2=O)cc1` (centres undefined), for which the cell count in experiment [1] amounted to 520. The inhibition is -5% (inactive) in experiment [1], -12.8% (inactive) in experiment [3], 3.94% (inactive) in experiment [7] and 6.03% (inactive) in experiment [8]. For the same compound, the inhibition of aggregation in experiment [2] was 14.9% (inactive). Further, the figures for the nuclei count in experiment [2] and in experiment [3] were 81% and 81.9%, respectively. In addition, the fluorescence slope in experiment [4] is -0.444 (inactive). In experiment [5], the NADPH fluorescence slope was -2.5e-06 (inactive). Besides, the slope in experiment [6] is 0.00561 (inactive).

Turning to `Nn1c(SCC(=O)NC2CCCCC2)nnc1C1CC1`, the cell count in experiment [1] was 433. Moreover, the inhibition in experiment [1] was -28.7% (inactive); in experiment [3], -36.9% (inactive); in experiment [7], 4.49% (inactive); in experiment [8], 16.1% (inactive). The inhibition of aggregation in experiment [2] is 7.4% (inactive). Also, the nuclei count was determined as 95.6% in experiment [2] and 117% in experiment [3]. Further, the fluorescence slope in experiment [4] is -0.466 (inactive). The NADPH fluorescence slope in experiment [5] was 4.6e-05 (inactive). Besides, the slope in experiment [6] was 0.00622 (inactive).

In the case of `CCOC(=O)c1sc(NC(=O)CSc2n[nH]c(-c3ccccc3)n2)c(C#N)c1C`, the cell count in experiment [1] was 634. In addition, the inhibition in experiment [1] is -4.4% (inactive); in experiment [3] it was 106% (active); in experiment [7], 7.86% (inactive); in experiment [8], -25.2% (inactive). In experiment [2], the inhibition of aggregation was -7.1% (inactive). The nuclei count in experiment [2] turned out to be 94%; in experiment [3] it was 122%. Further, the fluorescence slope in experiment [4] is -0.393 (inactive). In addition, the NADPH fluorescence slope in experiment [5] is 2.8e-05 (inactive). Besides, in experiment [6], the slope was 0.00567 (inactive).

For the compound `O=P(O)(CN1CCCCCC1)CN1CCCCCC1`, the cell count in experiment [1] is 575. The inhibition is 13.9% (inactive) in experiment [1], 6% (inactive) in experiment [3], -7.54% (inactive) in experiment [7] and 17.4% (inactive) in experiment [8]. Also, the inhibition of aggregation in experiment [2] was -5.3% (inactive). Moreover, the nuclei count turned out to be 107% in experiment [2] and 112% in experiment [3]. The fluorescence slope in experiment [4] was -0.484 (inactive). Moreover, the NADPH fluorescence slope in experiment [5] is -5.2e-05 (inactive). Moreover, in experiment [6], the slope was 0.0053 (inactive).

Turning to `O=C(Nc1cnn(Cc2ccc(F)cc2)c1)c1cnccn1`, the cell count in experiment [1] is 582. Moreover, the inhibition is -17% (inactive) in experiment [1], -94.9% (inactive) in experiment [3], 4.25% (inactive) in experiment [7] and 8.05% (inactive) in experiment [8]. Further, the inhibition of aggregation in experiment [2] is -7.5% (inactive). In addition, the nuclei count in experiment [2] came to 109%; in experiment [3], 120%. Also, the fluorescence slope in experiment [4] was -0.504 (inactive). For the same compound, the NADPH fluorescence slope in experiment [5] was -4.3e-05 (inactive). The slope in experiment [6] is 0.00522 (inactive).

In the case of `CC(c1ccccc1)n1cnc2ccccc21` (centres undefined), in experiment [1], the cell count stood at 590. The inhibition in experiment [1] is -2.5% (inactive); in experiment [3], -48% (inactive); in experiment [7], 7.98% (inactive); in experiment [8], 19% (inactive). The inhibition of aggregation in experiment [2] was 17.1% (inactive). Besides, the figures for the nuclei count in experiment [2] and in experiment [3] were 94.1% and 148%, respectively. For the same compound, the fluorescence slope in experiment [4] was -0.364 (inactive). Further, in experiment [5], the NADPH fluorescence slope was -6.9e-05 (inactive). In addition, in experiment [6], the slope was 0.00531 (inactive).

`COc1cccc(NS(=O)(=O)c2ccc3[nH]cc(C(=O)NC4CC4)c(=O)c3c2)c1`: the cell count in experiment [1] came to 305. The inhibition was 4% (inactive) in experiment [1], -42.4% (inactive) in experiment [3], 13.8% (inactive) in experiment [7] and 32.8% (inactive) in experiment [8]. Moreover, the inhibition of aggregation in experiment [2] is -2.9% (inactive). The results for the nuclei count in experiment [2] and in experiment [3] were 113% and 126%, respectively. Moreover, the fluorescence slope in experiment [4] is -0.603 (inactive). Moreover, in experiment [5], the NADPH fluorescence slope is -7e-05 (inactive). Besides, the slope in experiment [6] was 0.00731 (inactive).

With `CCCC(=O)Nc1c2c(nn1-c1ccc(OC)cc1)CS(=O)C2` (centres undefined), the cell count in experiment [1] came out at 472. Also, the inhibition was 4.2% (inactive) in experiment [1], -70.5% (inactive) in experiment [3], 10.8% (inactive) in experiment [7] and 22.2% (inactive) in experiment [8]. Further, the inhibition of aggregation in experiment [2] was -25.4% (inactive). Moreover, the nuclei count amounted to 117% in experiment [2] and 100% in experiment [3]. For the same compound, in experiment [4], the fluorescence slope was -0.476 (inactive). For the same compound, the NADPH fluorescence slope in experiment [5] is -3.3e-05 (inactive). Moreover, the slope in experiment [6] is 0.00523 (inactive).

Take `COc1ccc(C(=O)NCc2ccccc2OC)cc1`: the cell count in experiment [1] worked out at 590. Besides, the inhibition in experiment [1] is -0.6% (inactive); in experiment [3], -25.9% (inactive); in experiment [7], -2.6% (inactive); in experiment [8] it was -7.58% (inactive). In addition, the inhibition of aggregation in experiment [2] is -15.5% (inactive). The nuclei count was determined as 107% in experiment [2] and 111% in experiment [3]. Besides, in experiment [4], the fluorescence slope is -0.47 (inactive). Further, the NADPH fluorescence slope in experiment [5] is -0.000293 (inactive). The slope in experiment [6] was 0.00583 (inactive).

By inhibition is commonly meant the drop in the measured response relative to a control, in per cent.
